Shn3 3UTR inh: Schnurri-3 reporter inhibition in Clone20 osteoblasts | Clone20 osteoblast Shn3 3'UTR firefly luciferase, 24 h | inhibition, % at 12.5 µM | 360,000 tested, 0.52% active | AID 588674;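 active = mean inhibition of at least 75% with every replicate also reaching 75%; inconclusive = mean inhibition at least 75% but some replicate below; inactive = mean inhibition below 75%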;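 note: 0% = median of neutral control wells and 100% = pilot-screen positive control compound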
ABHD5 PLIN5 PPI: blocks binding of human ABHD5 to perilipin-5 | Split G. princeps luciferase complementation, luminescence, 4 h | inhibition, % at 4 µM | 360,000 tested, 0.78% active;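 active = inhibition above the mean inhibition across every tested compound plus 3 SD, cut at about 22% in these data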;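 note: 0% = DMSO only wells and the 100% control is not disclosed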
Target sequence (Q00G26 whole entry, looked up): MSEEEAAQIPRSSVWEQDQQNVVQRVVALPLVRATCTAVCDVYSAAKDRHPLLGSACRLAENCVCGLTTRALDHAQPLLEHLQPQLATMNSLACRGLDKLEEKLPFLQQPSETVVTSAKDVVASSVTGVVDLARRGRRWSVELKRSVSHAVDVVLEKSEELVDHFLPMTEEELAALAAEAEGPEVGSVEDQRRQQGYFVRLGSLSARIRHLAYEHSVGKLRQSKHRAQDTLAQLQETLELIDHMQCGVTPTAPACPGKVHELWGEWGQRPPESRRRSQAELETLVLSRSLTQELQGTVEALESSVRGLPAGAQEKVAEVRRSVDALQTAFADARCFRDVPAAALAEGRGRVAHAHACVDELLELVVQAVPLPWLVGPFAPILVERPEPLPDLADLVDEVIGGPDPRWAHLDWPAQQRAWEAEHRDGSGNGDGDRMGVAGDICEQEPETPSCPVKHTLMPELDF
Target sequence (Q8WTS1 whole entry, looked up): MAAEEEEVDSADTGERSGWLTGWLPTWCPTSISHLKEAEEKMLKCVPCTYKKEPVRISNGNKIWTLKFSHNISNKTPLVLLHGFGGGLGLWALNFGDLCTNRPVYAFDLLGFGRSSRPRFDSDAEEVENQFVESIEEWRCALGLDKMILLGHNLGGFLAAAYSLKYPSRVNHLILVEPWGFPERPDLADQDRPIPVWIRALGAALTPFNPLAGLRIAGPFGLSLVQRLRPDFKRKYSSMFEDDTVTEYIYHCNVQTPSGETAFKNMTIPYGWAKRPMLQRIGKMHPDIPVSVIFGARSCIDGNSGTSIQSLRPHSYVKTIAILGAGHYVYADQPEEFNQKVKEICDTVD
PAX8 inh HTS: inhibitors of PAX8 transcriptional activity in RMG-I cells; inhibition, % at 12.6 µM; RMG-I TPO-luciferase reporter, SteadyGlo, 24 h; 360,000 tested, 1.2% active;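 active = mean replicate inhibition at least 60% with every replicate also reaching 60%; inconclusive = only one of the two criteria is met; inactive = mean below 60% and not all replicates reaching 60%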;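 note: luciferase light reporting Pax8 driven TPO promoter activity; plate controls were median of neutral control wells for no effect and mitoxantrone controls for full effect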
Peg3 promoter: reduces Peg3 promoter-driven luciferase expression in HeLa. 360,000 tested, 1.7% active. AID 588405. inhibition, % at 20 µM. HeLa PEG-Prom luciferase reporter, luminescence, overnight;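 active = inhibition of at least 50% at 20 µM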
EWS-Fli inh: blocks EWS/Fli oncoprotein-driven transcription; inhibition, % at 12.6 µM; 350,000 tested, 0.67% active; A673 NR0B1-luciferase reporter, viability-normalised;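 active = mean inhibition of at least 50% after viability correction, with every replicate also passing that limit; inconclusive = mean reaches 50% but only one of two replicates passes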;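 note: firefly luciferase signal divided by Alamar Blue viability fluorescence both relative to DMSO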
TRPM1 prom inh: MITF TRPM1 promoter inhibition in SK-MEL-5 cells. 330,000 tested, 0.83% active. SK-MEL-5 TRPM1 promoter luciferase, 24 h. inhibition, % at 12.5 µM;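 active = mean inhibition across replicates of 60% or more, whatever share of single replicates reaches that level; inconclusive = some that reach 60%, reason not given; inactive = mean inhibition across replicates below 60%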
An asterisk follows results filed as active. In the library only some 3% were active in any assay of this set; here they are far more common.

What do the screens show for `O=C(COc1ccc(/C=N/NC(=O)C(=O)N2CCCCCC2)cc1)Nc1ccccc1Cl`?
Shn3 3UTR inh: 4; ABHD5 PLIN5 PPI: 1; PAX8 inh HTS: 78*; Peg3 promoter: -151; EWS-Fli inh: -41; TRPM1 prom inh: -31

What do the screens show for `Cc1noc(C)c1NC(=O)Nc1ccc2c(c1)C(=O)N([C@@H](C)CO)C[C@@H](C)[C@@H](CN(C)Cc1ccc(Cl)c(Cl)c1)O2`?
PAX8 inh HTS: -21; EWS-Fli inh: -2

Results for N#Cc1cc(C(=O)c2ccccc2OCC(=O)Nc2ccccc2Cl)cn(C2CCCCC2)c1=O ?
Shn3 3UTR inh: 6; ABHD5 PLIN5 PPI: -4; PAX8 inh HTS: 12; Peg3 promoter: 16; EWS-Fli inh: 10; TRPM1 prom inh: 0

How did O=c1oc2cc(O)c(Cl)cc2c2ccccc12 do in these assays?
Shn3 3UTR inh: 11; ABHD5 PLIN5 PPI: 5; PAX8 inh HTS: 8; Peg3 promoter: -12; TRPM1 prom inh: 20

What do the screens show for `O=C(c1ccccc1)N1CC(=O)N2[C@H](C1)[C@@H](c1ccc(C3=CCCC3)cc1)[C@@H]2CO`?
PAX8 inh HTS: -5; EWS-Fli inh: -4

Results for CCOc1cc(C)c(S(=O)(=O)Nc2ccc3cn[nH]c3c2)cc1C ?
Shn3 3UTR inh: 87*; ABHD5 PLIN5 PPI: -11; Peg3 promoter: 30; TRPM1 prom inh: 41

Results for COc1ccc(C[C@H]2CN3C(=NC[C@H]3Cc3ccccc3)N2CCNC(=O)CCC2CCCCC2)cc1 ?
Shn3 3UTR inh: 27; ABHD5 PLIN5 PPI: 17; PAX8 inh HTS: 27; Peg3 promoter: 90*; EWS-Fli inh: 9; TRPM1 prom inh: 35

What do the screens show for `Cc1ccc(S(=O)(=O)N(C)C[C@H]2Oc3c(NC(=O)c4cc(C)nn4C)cccc3C(=O)N([C@@H](C)CO)C[C@@H]2C)cc1`?
PAX8 inh HTS: -16; EWS-Fli inh: -11

What do the screens show for `Cc1ccc(S(=O)(=O)Nc2ccc3c(c2)C(=O)N([C@H](C)CO)C[C@@H](C)[C@H](CN(C)S(=O)(=O)c2ccc(Cl)cc2)O3)cc1`?
PAX8 inh HTS: -6; EWS-Fli inh: 10

How did COc1ccc(-c2cc(C(=O)N3CCN(C(c4ccccc4)c4ccccc4)CC3)no2)cc1 do in these assays?
Shn3 3UTR inh: 15; ABHD5 PLIN5 PPI: 1; Peg3 promoter: 12; EWS-Fli inh: 9; TRPM1 prom inh: -2

Results for COc1cccc(NC(=O)CN(C)C(=O)c2cc(-c3cccc(Br)c3)nc3ccccc23)c1 ?
Shn3 3UTR inh: 7; ABHD5 PLIN5 PPI: 0; PAX8 inh HTS: 26; Peg3 promoter: 71*; EWS-Fli inh: 11; TRPM1 prom inh: 11

Results for COc1ccc([C@H]2CC(=O)C=C(c3c(OC)cccc3OC)C2)cc1 ?
Shn3 3UTR inh: 13; ABHD5 PLIN5 PPI: 13; PAX8 inh HTS: 11; Peg3 promoter: 18; EWS-Fli inh: 63*; TRPM1 prom inh: 22

How did O=C(O)COc1ccccc1/C=N/Nc1ccc(S(=O)(=O)N2CCOCC2)cc1[N+](=O)[O-] do in these assays?
Shn3 3UTR inh: 0; ABHD5 PLIN5 PPI: 6; PAX8 inh HTS: 5; Peg3 promoter: 68*; EWS-Fli inh: 5; TRPM1 prom inh: 3

How did Cc1cc(NC(=O)CSc2nc3c(sc4ccccc43)c(=O)n2CCCN2CCOCC2)n[nH]1 do in these assays?
Shn3 3UTR inh: -90; ABHD5 PLIN5 PPI: 0; PAX8 inh HTS: 48; Peg3 promoter: 90*; TRPM1 prom inh: 8

What do the screens show for `COc1ccc(NC(=O)N(C)C[C@H]2Oc3cc(-c4ccc(C)cc4)ccc3S(=O)(=O)N([C@H](C)CO)C[C@H]2C)cc1`?
EWS-Fli inh: 12

What do the screens show for `C=C(C)COc1ccc(-c2n[nH]c(C)c2-c2ccc(OC)c(OC)c2)c(O)c1`?
Shn3 3UTR inh: 16; ABHD5 PLIN5 PPI: -8; PAX8 inh HTS: 27; Peg3 promoter: 23; EWS-Fli inh: 61*; TRPM1 prom inh: 23

What do the screens show for `C[C@H](NC(=O)[C@@H]1[C@@H](CO)[C@@H]2Cn3c(ccc(-c4ccccc4)c3=O)[C@@H]2N1C)c1ccccc1`?
EWS-Fli inh: 2

What do the screens show for `C[C@@H]1CCCCO[C@@H](CN(C)C(=O)Nc2ccc(C(F)(F)F)cc2)[C@@H](C)CN([C@H](C)CO)C(=O)c2cc(NS(=O)(=O)c3cccs3)ccc2O1`?
EWS-Fli inh: 10

How did COc1ccccc1CNC(=O)C[C@@H]1C[C@H]2c3cc(NS(C)(=O)=O)ccc3O[C@H]2[C@@H](CO)O1 do in these assays?
PAX8 inh HTS: 1; EWS-Fli inh: -2

Results for CCCNC(=O)[C@H]1[C@H](CO)[C@H]2Cn3c(ccc(-c4ccc(F)cc4)c3=O)[C@H]2N1CC ?
EWS-Fli inh: 5

Results for CCSc1nc(-c2ccccc2)nc(C(Cl)Cl)n1 ?
Shn3 3UTR inh: 23; ABHD5 PLIN5 PPI: -1; PAX8 inh HTS: 96*; Peg3 promoter: 102*; EWS-Fli inh: 50; TRPM1 prom inh: 96*

Results for Cc1ccc2cc(CN(CC3CCCO3)S(=O)(=O)c3c(C)ccc4nsnc34)c(=O)[nH]c2c1 (stereo not drawn) ?
Shn3 3UTR inh: 12; ABHD5 PLIN5 PPI: -1; Peg3 promoter: 24; TRPM1 prom inh: 14

What do the screens show for `CC(/C=N\NC(=O)Cn1c(C)nc2ccccc21)=C\c1ccccc1`?
Shn3 3UTR inh: 85*; ABHD5 PLIN5 PPI: 0; PAX8 inh HTS: 10; Peg3 promoter: -6; TRPM1 prom inh: 2

Results for COc1ccccc1OCC(=O)N/N=C/C=C/c1ccc([N+](=O)[O-])o1 ?
Shn3 3UTR inh: 38; ABHD5 PLIN5 PPI: 7; PAX8 inh HTS: 42; Peg3 promoter: -21; EWS-Fli inh: 13; TRPM1 prom inh: 76*

What do the screens show for `CC(C)(C)NC(=O)C(c1ccc(C#N)cc1)n1c(=O)c(-c2cc3ccccc3[nH]2)nc2ccccc21` (stereo not drawn)?
ABHD5 PLIN5 PPI: -11; PAX8 inh HTS: 65*; EWS-Fli inh: 17

How did COc1ccc(/C=C/C(=O)NCC2COc3ccccc3O2)cc1OC (stereo not drawn) do in these assays?
Shn3 3UTR inh: 10; ABHD5 PLIN5 PPI: 1; PAX8 inh HTS: 3; Peg3 promoter: -3; EWS-Fli inh: -17; TRPM1 prom inh: 0

Results for CCc1nc2ccc(C(=O)Nc3cc(-c4ccccc4)ccc3OC)cn2c1N(C)Cc1nccs1 ?
Shn3 3UTR inh: -17; ABHD5 PLIN5 PPI: 18; PAX8 inh HTS: 47; Peg3 promoter: 67*; EWS-Fli inh: 14

What do the screens show for `N[C@H]1CC[C@H](CCn2cc(C3CC3)nn2)O[C@@H]1CO`?
EWS-Fli inh: -4

How did CCOC(=O)/C(=C/C=C1\Sc2cc(C)c(C)cc2N1CC)C(C)=O do in these assays?
Shn3 3UTR inh: 51; ABHD5 PLIN5 PPI: -4; PAX8 inh HTS: 17; Peg3 promoter: 5; EWS-Fli inh: 3; TRPM1 prom inh: 11

Results for C#CC(=O)CC1(CN(Cc2ccccc2)C(=O)OC(C)(C)C)CCCCC1 ?
Shn3 3UTR inh: 21; ABHD5 PLIN5 PPI: 9; PAX8 inh HTS: 76*; Peg3 promoter: 60*; EWS-Fli inh: 15; TRPM1 prom inh: 5

Compound activity (PubChem)
